Activity calls are given as the source filed them.
How the values were obtained:
[1] = molecular target: Albumin (Bos taurus) (UniProt P02769); experiment: bovine serum albumin binders on microarray, profiling panel, artefact control for SMM control protein annotation, biochemical, small-molecule microarray, Alexa647 label, 635/667 nm fluorescence (AID 1118); conditions: BSA-A647 binding, fluorescence 635 nm, higher = more signal;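 further: score merges 667 nm emission intensity and signal-to-noise per printed compound spot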
[2] = small-molecule microarray binders of probe aXIP, primary screen, biochemical, NeuroSMM set, 635/667 nm fluorescence (AID 1119); conditions: higher = more signal, called active from +8 up or from −8 down;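 further: probe is the protein aXip251-270 applied at 1 µg/mL to compound-printed slides; binding of probe to printed compounds measured as 667 nm fluorescence plus signal to noise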
[3] = small-molecule binders of probe aNOTCH3, primary screen, biochemical, small-molecule microarray, 635/667 nm fluorescence (AID 1120); conditions: higher = more signal;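 further: probe is a biotin-tagged antibody raised against NOTCH3 rather than NOTCH3 protein; score merges spot fluorescence near 667 nm with spot signal to noise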
[4] = small-molecule binders of probe aNOTCH2, primary screen, biochemical, small-molecule microarray, 635/667 nm fluorescence (AID 1121); conditions: higher = more signal;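 further: score merges feature fluorescence read at 667 nm with its signal to noise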
[5] = molecular target: Carbonic anhydrase 2 (Homo sapiens) (UniProt P00918); experiment: CAII small-molecule binders, profiling panel, biochemical, small-molecule microarray, Alexa647-labelled CAII (AID 1122); conditions: CAII-A647 binding fluorescence, higher = more signal
[6] = COS7 lysate on small-molecule microarray, probe aHis, 635 nm (AID 1123); conditions: COS7 cell lysate, fluorescence, higher = more signal;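 further: z-score combines 667nm fluorescence intensity with signal-to-noise per printed compound spot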
[7] = compound binding in COS7 lysate, probe aLAP1, primary screen, cell lysate, small-molecule microarray (AID 1124); conditions: probe aLAP1, fluorescence, higher = more signal;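 further: lysate comes from COS7 cells expressing LAP1 and is applied at 0.3 µg/mL; score merges spot fluorescence near 667 nm with signal-to-noise over triplicate slides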
[8] = tested on: Sam68 (KHDRBS1); experiment: Sam68 small-molecule binders, primary screen, biochemical, small-molecule microarray, 635 nm fluorescence (AID 1125); conditions: small-molecule microarray binding, higher = more signal;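 further: score merges 667 nm channel intensity with signal to noise over triplicate slides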
[9] = tested on: Chordin-like protein 2 (CHRDL2); experiment: CHRDL2 small-molecule binders, primary screen, biochemical, small-molecule microarray, 635 nm fluorescence (AID 1126); conditions: small-molecule microarray binding, fluorescence 635 nm; higher = more signal;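 further: printed compound slides probed with Chrdl2 protein at 4 µg/mL for 1 h at 4 C; score merges 667 nm emission intensity with signal to noise over three replicate slides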
[10] = molecular target: Concanavalin-A (Canavalia ensiformis) (UniProt P02866); experiment: ConA small-molecule binders, primary screen, artefact control for SMM control protein annotation, biochemical, small-molecule microarray, Alexa647 label, 635 nm (AID 1127); conditions: ConA-A647 binding fluorescence, higher = more signal;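 further: z combines 667 nm emission intensity with signal-to-noise across three replicate slides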
[11] = anti-His antibody binders, primary screen, artefact control for SMM control protein annotation, biochemical, small-molecule microarray, 635 nm fluorescence (AID 1128); conditions: anti-His Alexa647 antibody binding, higher = more signal;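 further: score merges feature fluorescence with signal-to-noise for each printed compound spot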
[12] = tested on: Human papillomavirus type 1a E7 protein (residues 1-88); experiment: HPV1a E7 small-molecule binders, primary screen, biochemical, small-molecule microarray, residues 1-88, 635 nm (AID 1129); conditions: small-molecule microarray binding, fluorescence 635 nm; higher = more signal
[13] = molecular target: Focal adhesion kinase 1 (Homo sapiens) (UniProt Q05397); experiment: small-molecule microarray binders of FAK, primary screen, biochemical, 635/667 nm fluorescence, BSA, DTT (AID 1130); conditions: PTK2 binding, 635 nm fluorescence, higher = more signal;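 further: composite of spot emission at 667 nm and signal to noise over triplicate slides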
[14] = tested on: Fibrinogen (Alexa647-labelled); experiment: fibrinogen binders on compound microarrays, profiling panel, artefact control for SMM control-protein annotation, biochemical, small-molecule microarray, 635/667 nm fluorescence (AID 1131); conditions: fibrinogen-A647 binding fluorescence, higher = more signal;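 further: z-score merges 667 nm fluorescence with per-spot signal-to-noise over triplicate slides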
[15] = molecular target: Follistatin (Homo sapiens) (UniProt P19883); experiment: follistatin binders on small-molecule microarrays, primary screen, biochemical, small-molecule microarray, 635/667 nm fluorescence (AID 1132); conditions: FST binding, 635 nm fluorescence, higher = more signal
[16] = molecular target: Fibroblast growth factor 2 (Homo sapiens) (UniProt P09038); experiment: FGF2 binders on small-molecule microarrays, primary screen, biochemical, small-molecule microarray, 635/667 nm fluorescence (AID 1133); conditions: small-molecule microarray binding, FGF2, fluorescence 635/667; higher = more signal
[17] = mitochondrial membrane potential change in A549 cells, profiling panel, cell-based, JC-1 fluorescence, basal, 24 h, 100 nL (AID 1138); conditions: higher = more signal;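 further: A549 lung adenocarcinoma cells under basal conditions with no added stimulus; test concentration not given here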
[18] = tested on: Lefty1; experiment: Lefty1 binders on small-molecule microarrays, primary screen, biochemical, small-molecule microarray, 635/667 nm fluorescence (AID 1139); conditions: small-molecule microarray binding, fluorescence 635/667; higher = more signal
[19] = tested on: wheat germ agglutinin (Triticum aestivum), Alexa647-labelled; experiment: wheat germ agglutinin binders on compound microarrays, profiling panel, artefact control for SMM control-protein annotation, biochemical, small-molecule microarray, 635/667 nm fluorescence (AID 1140); conditions: WGA-A647 binding, 635 nm fluorescence, higher = more signal;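 further: score merges 667 nm feature emission with signal to noise over triplicate slides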
[20] = molecular target: Luciferin 4-monooxygenase (Photinus pyralis) (UniProt P08659); experiment: firefly luciferase enzyme inhibitors, primary screen, biochemical, luminescence, purified enzyme, 2006 set (AID 1141); conditions: SteadyGlo luminescence, 30 min, higher = more signal, called active from +8 up or from −8 down;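 further: cell-free assay with purified firefly luciferase at 100 ng per well in PBS; test concentration not given here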
Sequence of Luciferin 4-monooxygenase (Photinus pyralis) (P08659 whole entry, looked up): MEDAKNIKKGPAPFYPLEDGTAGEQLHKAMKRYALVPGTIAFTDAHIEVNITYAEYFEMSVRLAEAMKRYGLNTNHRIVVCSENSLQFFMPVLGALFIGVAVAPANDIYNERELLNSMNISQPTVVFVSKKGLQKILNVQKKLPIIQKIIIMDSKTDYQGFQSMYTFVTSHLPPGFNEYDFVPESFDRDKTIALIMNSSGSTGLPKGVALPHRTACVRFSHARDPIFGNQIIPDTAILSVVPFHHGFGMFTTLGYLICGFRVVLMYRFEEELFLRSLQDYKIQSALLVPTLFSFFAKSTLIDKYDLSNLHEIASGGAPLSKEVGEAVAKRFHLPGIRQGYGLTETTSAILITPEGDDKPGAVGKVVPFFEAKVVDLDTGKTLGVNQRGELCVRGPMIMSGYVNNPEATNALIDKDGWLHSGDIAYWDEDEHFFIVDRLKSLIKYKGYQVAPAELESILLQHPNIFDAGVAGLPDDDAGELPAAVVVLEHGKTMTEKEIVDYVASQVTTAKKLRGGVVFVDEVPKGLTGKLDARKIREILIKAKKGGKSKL

Sequence of Focal adhesion kinase 1 (Homo sapiens) (Q05397 whole entry, looked up): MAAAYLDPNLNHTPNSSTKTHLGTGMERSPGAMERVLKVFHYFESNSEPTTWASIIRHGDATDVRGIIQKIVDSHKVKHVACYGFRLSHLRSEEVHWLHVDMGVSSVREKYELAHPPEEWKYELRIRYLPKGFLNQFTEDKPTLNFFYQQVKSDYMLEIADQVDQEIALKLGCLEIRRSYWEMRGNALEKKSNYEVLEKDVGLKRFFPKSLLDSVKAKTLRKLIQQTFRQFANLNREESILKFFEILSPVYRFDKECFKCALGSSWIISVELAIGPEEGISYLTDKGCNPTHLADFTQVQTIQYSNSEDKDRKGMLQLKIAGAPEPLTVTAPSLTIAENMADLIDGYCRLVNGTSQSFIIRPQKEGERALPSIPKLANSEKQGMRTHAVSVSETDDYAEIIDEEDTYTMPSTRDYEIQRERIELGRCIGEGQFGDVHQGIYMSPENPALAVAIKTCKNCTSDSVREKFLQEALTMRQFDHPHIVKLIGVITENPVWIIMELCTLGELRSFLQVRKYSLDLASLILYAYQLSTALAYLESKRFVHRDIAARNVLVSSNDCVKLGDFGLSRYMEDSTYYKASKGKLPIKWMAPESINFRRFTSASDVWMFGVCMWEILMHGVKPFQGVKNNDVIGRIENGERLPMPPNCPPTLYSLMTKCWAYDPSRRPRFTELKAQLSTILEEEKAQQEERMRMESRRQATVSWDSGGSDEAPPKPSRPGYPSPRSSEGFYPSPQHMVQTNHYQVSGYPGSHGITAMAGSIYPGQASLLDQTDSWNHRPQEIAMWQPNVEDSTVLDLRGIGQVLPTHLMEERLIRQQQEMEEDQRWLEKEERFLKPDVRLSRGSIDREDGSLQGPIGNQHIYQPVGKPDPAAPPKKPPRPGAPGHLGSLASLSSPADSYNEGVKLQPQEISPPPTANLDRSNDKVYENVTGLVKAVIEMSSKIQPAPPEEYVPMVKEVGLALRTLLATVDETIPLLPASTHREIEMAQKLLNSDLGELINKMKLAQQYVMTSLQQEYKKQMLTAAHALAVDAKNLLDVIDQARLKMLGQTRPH
Sequence of Follistatin (Homo sapiens) (P19883 whole entry, looked up): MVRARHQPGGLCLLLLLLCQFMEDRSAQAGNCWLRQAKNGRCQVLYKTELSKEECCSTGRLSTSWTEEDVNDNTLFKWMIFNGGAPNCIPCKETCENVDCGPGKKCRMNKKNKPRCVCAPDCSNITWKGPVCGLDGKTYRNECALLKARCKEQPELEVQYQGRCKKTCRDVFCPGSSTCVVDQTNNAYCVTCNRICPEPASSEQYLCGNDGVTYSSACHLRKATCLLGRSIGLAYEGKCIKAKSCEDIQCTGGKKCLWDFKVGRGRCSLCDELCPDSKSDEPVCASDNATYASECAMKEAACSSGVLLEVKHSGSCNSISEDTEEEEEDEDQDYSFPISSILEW
Sequence of Fibroblast growth factor 2 (Homo sapiens) (P09038 whole entry, looked up): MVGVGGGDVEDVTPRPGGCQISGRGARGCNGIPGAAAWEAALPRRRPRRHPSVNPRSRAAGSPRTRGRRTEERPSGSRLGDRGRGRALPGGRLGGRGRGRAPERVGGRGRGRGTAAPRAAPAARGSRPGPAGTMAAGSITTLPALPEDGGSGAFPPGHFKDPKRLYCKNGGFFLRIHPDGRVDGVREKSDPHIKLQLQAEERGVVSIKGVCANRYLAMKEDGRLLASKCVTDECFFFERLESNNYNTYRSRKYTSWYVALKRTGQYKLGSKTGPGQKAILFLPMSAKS
Sequence of Albumin (Bos taurus) (P02769 whole entry, looked up): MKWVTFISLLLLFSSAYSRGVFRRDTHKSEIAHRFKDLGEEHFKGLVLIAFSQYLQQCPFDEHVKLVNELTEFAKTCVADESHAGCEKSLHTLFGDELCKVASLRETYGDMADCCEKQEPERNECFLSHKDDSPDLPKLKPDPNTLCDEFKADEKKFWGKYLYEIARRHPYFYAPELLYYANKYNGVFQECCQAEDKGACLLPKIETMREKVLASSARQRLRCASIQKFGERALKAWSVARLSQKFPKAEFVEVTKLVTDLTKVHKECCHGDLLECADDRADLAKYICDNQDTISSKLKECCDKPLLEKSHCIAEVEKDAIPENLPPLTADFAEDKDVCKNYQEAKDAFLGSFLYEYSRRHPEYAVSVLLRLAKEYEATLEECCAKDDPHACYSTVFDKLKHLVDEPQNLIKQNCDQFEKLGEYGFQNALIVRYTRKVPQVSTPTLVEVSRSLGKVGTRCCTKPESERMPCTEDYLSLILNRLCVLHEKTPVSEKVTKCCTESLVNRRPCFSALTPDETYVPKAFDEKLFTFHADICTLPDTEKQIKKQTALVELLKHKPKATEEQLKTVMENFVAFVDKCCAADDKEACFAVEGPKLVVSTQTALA
Sequence of Concanavalin-A (Canavalia ensiformis) (P02866 whole entry, looked up): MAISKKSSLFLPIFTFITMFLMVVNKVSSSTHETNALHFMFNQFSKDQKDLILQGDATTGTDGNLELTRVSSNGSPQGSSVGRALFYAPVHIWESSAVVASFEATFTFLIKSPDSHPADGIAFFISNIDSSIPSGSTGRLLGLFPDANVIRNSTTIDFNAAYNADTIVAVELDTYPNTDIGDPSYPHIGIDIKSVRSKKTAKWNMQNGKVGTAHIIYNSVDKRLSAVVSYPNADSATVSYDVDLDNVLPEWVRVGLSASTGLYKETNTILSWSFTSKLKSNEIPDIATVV

Compound	composite z-score [1]	composite Z-score [2]	composite z-score [3]	composite z-score [4]	composite z-score [5]	composite z-score [6]	composite z-score [7]	composite z-score [8]	composite z-score [9]	composite z-score [10]	composite z-score [11]	composite z-score [12]	composite z-score [13]	composite z-score [14]	composite z-score [15]	composite z-score [16]	z-score [17]	composite z-score [18]	composite z-score [19]	z-score [20]
COCCOC(=O)N1C(=O)[C@@]2(c3cc(C#CCCO)ccc31)[C@H](c1ccc(OCCO)cc1)N1[C@H](c3ccccc3)[C@H](c3ccccc3)OC(=O)[C@H]1[C@@H]2C(=O)Nc1nc2ccccc2s1	0.648	-0.22 (inactive)	0.0556	0.02	0.406	0.556	0.559	1.31	0.27	1.13	0.872	1.15	0.479	0.817	1.32	0.759	-2.37	1.41	1.13	-2.18 (inactive)
[N-]=[N+]=Nc1ccccc1[C@@H]1OC(c2ccc(OCCCO)cc2)=N[C@]1(Cc1ccccc1)C(=O)N1CCCCC1	0.712	0.254 (inactive)	0.22	-0.108	0.415	1.94	1.36	1.29	-0.365	0.948	0.782	1.24	0.218	1.02	1.21	0.768	-1.07	0.816	1.03	-5.31 (inactive)
[N-]=[N+]=Nc1ccccc1C[C@]1(C(=O)N2CCOCC2)COC(c2ccc(OCCCO)cc2)=N1	0.808	0.04 (inactive)	0.373	-0.118	0.763	2.21	-0.181	1.29	-0.646	0.99	0.964	1.24	0.144	1.04	0.39	-0.313	0.9	-0.0478	0.606	-5.96 (inactive)
C=CC[C@]1(C(=O)N2CCCCC2)N=C(c2ccc(OCCCO)cc2)O[C@H]1c1ccccc1CN=[N+]=[N-]	0.472	0.256 (inactive)	0.405	-0.147	0.69	2.31	0.817	1.3	-0.406	1.1	1.33	1.24	0.293	1.01	1.29	0.524	1.29	0.228	0.657	0.498 (inactive)
COc1cc(NN2C(C(O)c3ccco3)C=CC3C(=O)N(C)C(=O)C32)cc(OC)c1OC (stereo not given)	0.593	0.319 (inactive)	0.313	0.267	0.738	0.815	-0.0901	0.633	0.861	0.215	1.04	0.388	-0.422	0.127	-0.0496	0.127	0.629	0.0051	0.793	-0.249 (inactive)
C[N+](C)(C)CCCCCCNC(=O)[C@@H]1C[C@@H]2C(=O)N3CCC[C@H]3C(=O)N2[C@@H]1c1ccc(O)cc1	-0.245	0.05 (inactive)	0.0591	-0.118	0.684	1.47	0.326	0.904	1.41	0.818	1.36	0.451	0.0225	-0.472	1.4	1.42	-1.19	1.3	0.6	0.824 (inactive)

Source: PubChem BioAssay
